Assay results: PubChem BioAssay
Values joined by “and” are separate entries in the source; they are usually repeats but may differ in a detail not shown here. Identical values can stand only once. Active and inactive are the calls of the source. Rule as the data show it, unless noted: active = inhibition above about 80%; inactive = the rest.

Assay: growth inhibition, single agents and combos, UWB1.289, cell-based, BGB or cisplatin combos, synergistic combos for chromothripsis tumors (AID 1671456);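 also: cells exposed to compound for four days; 0% = vehicle DMSO and 100% = killing by high DMSO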
Details: UWB1.289 ovarian carcinoma cells, measured here: inhibition with BGB combination, at 0.05 µM, stronger effect = higher value

| Structure (SMILES) | inhibition |
| --- | --- |
| O=c1[nH]cc(F)c(=O)[nH]1 | -23.6% |
| CCCCCCNC(=O)n1cc(F)c(=O)[nH]c1=O | -24.4% and -30.3% |
| Cn1cnc([N+](=O)[O-])c1Sc1ncnc2nc[nH]c12 | -15.3% and -18.7% |
| CCn1cc(C(=O)O)c(=O)c2cc(F)c(N3CCN(C)CC3)cc21 | -24.8% and -1.17% |

Same assay, conditions: UWB1.289 ovarian carcinoma cells, measured here: inhibition with cisplatin combination, at 0.05 µM, stronger effect = higher value

| Structure (SMILES) | inhibition |
| --- | --- |
| O=c1[nH]cc(F)c(=O)[nH]1 | -10.5% |
| CCCCCCNC(=O)n1cc(F)c(=O)[nH]c1=O | -28.4% and -20.9% |
| Cn1cnc([N+](=O)[O-])c1Sc1ncnc2nc[nH]c12 | -7.01% and -1.15% |
| CCn1cc(C(=O)O)c(=O)c2cc(F)c(N3CCN(C)CC3)cc21 | -21.6% and 2.48% |

Assay: growth inhibition, single agents and combos, LFS_MB_2R, cell-based, cisplatin combos, synergistic combos for chromothripsis tumors (AID 1671457);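 also: cells exposed to compound for four days before readout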
Details: LFS_MB_2R medulloblastoma cells, at 0.5 µM, stronger effect = higher value

| Structure (SMILES) | inhibition |
| --- | --- |
| O=c1[nH]cc(F)c(=O)[nH]1 | -13.7% (inactive) |
| CCCCCCNC(=O)n1cc(F)c(=O)[nH]c1=O | -18.7% (inactive) and -16.7% (inactive) |
| Cn1cnc([N+](=O)[O-])c1Sc1ncnc2nc[nH]c12 | -16.6% (inactive) and -22.7% (inactive) |
| CCn1cc(C(=O)O)c(=O)c2cc(F)c(N3CCN(C)CC3)cc21 | -5.46% (inactive) and 1.79% (inactive) |

Same assay, conditions: LFS_MB_2R medulloblastoma cells, measured here: combination with cisplatin, at 0.5 µM, stronger effect = higher value

| Structure (SMILES) | inhibition |
| --- | --- |
| O=c1[nH]cc(F)c(=O)[nH]1 | -7.48% |
| CCCCCCNC(=O)n1cc(F)c(=O)[nH]c1=O | -15.8% and -16.6% |
| Cn1cnc([N+](=O)[O-])c1Sc1ncnc2nc[nH]c12 | -17.1% and -11.6% |
| CCn1cc(C(=O)O)c(=O)c2cc(F)c(N3CCN(C)CC3)cc21 | 3.08% and 3.79% |

Same assay, conditions: LFS_MB_2R medulloblastoma cells, measured here: combination with cisplatin, at 5 µM, stronger effect = higher value

| Structure (SMILES) | inhibition |
| --- | --- |
| O=c1[nH]cc(F)c(=O)[nH]1 | -1.94% |
| CCCCCCNC(=O)n1cc(F)c(=O)[nH]c1=O | -25.7% and -25.2% |
| Cn1cnc([N+](=O)[O-])c1Sc1ncnc2nc[nH]c12 | -20.9% and -25.4% |
| CCn1cc(C(=O)O)c(=O)c2cc(F)c(N3CCN(C)CC3)cc21 | -14.9% and -26.1% |

Assay: growth inhibition, MDA-MB-436, cell-based, BGB or cisplatin combos, synergistic combos for chromothripsis tumors (AID 1671458; call rule not given here;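 also: cells exposed for 96 hours; 0% = vehicle DMSO and 100% = killing by high DMSO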)
Details: MDA-MB-436 breast carcinoma growth inhibition, drug combinations; at 0.5 µM; stronger effect = higher value

| Structure (SMILES) | inhibition |
| --- | --- |
| O=c1[nH]cc(F)c(=O)[nH]1 | -17.3% (inactive) |
| CCCCCCNC(=O)n1cc(F)c(=O)[nH]c1=O | -3.42% (inactive) and -19.4% (inactive) |
| Cn1cnc([N+](=O)[O-])c1Sc1ncnc2nc[nH]c12 | -2.35% (inactive) and 8.87% (inactive) |
| CCn1cc(C(=O)O)c(=O)c2cc(F)c(N3CCN(C)CC3)cc21 | -8.42% (inactive) and -1.21% (inactive) |

Same assay, conditions: MDA-MB-436 breast carcinoma growth inhibition, drug combinations; measured here: BGB combination; at 0.5 µM; stronger effect = higher value

| Structure (SMILES) | inhibition |
| --- | --- |
| O=c1[nH]cc(F)c(=O)[nH]1 | -27.5% |
| CCCCCCNC(=O)n1cc(F)c(=O)[nH]c1=O | -7.14% and -19.3% |
| Cn1cnc([N+](=O)[O-])c1Sc1ncnc2nc[nH]c12 | -11.4% and 6.51% |
| CCn1cc(C(=O)O)c(=O)c2cc(F)c(N3CCN(C)CC3)cc21 | -5.87% and 9.12% |

Same assay, conditions: MDA-MB-436 breast carcinoma growth inhibition, drug combinations; measured here: BGB combination; at 5 µM; stronger effect = higher value

| Structure (SMILES) | inhibition |
| --- | --- |
| O=c1[nH]cc(F)c(=O)[nH]1 | -5.42% |
| CCCCCCNC(=O)n1cc(F)c(=O)[nH]c1=O | 9.33% and -1.4% |
| Cn1cnc([N+](=O)[O-])c1Sc1ncnc2nc[nH]c12 | 17.6% and 21.4% |
| CCn1cc(C(=O)O)c(=O)c2cc(F)c(N3CCN(C)CC3)cc21 | -7.49% and 1.82% |

Same assay, conditions: MDA-MB-436 breast carcinoma growth inhibition, drug combinations; measured here: cisplatin combination; at 0.5 µM; stronger effect = higher value

| Structure (SMILES) | inhibition |
| --- | --- |
| O=c1[nH]cc(F)c(=O)[nH]1 | -20.4% |
| CCCCCCNC(=O)n1cc(F)c(=O)[nH]c1=O | -19.1% and -44.2% |
| Cn1cnc([N+](=O)[O-])c1Sc1ncnc2nc[nH]c12 | -16% and 2.87% |
| CCn1cc(C(=O)O)c(=O)c2cc(F)c(N3CCN(C)CC3)cc21 | -16.3% and -4.65% |

Same assay, conditions: MDA-MB-436 breast carcinoma growth inhibition, drug combinations; measured here: cisplatin combination; at 5 µM; stronger effect = higher value

| Structure (SMILES) | inhibition |
| --- | --- |
| O=c1[nH]cc(F)c(=O)[nH]1 | 36.2% |
| CCCCCCNC(=O)n1cc(F)c(=O)[nH]c1=O | 33.3% and 25.8% |
| Cn1cnc([N+](=O)[O-])c1Sc1ncnc2nc[nH]c12 | 26.8% and 35.6% |
| CCn1cc(C(=O)O)c(=O)c2cc(F)c(N3CCN(C)CC3)cc21 | -9.37% and -6.1% |

Assay: UWB1.289_BRCA1 ovarian cancer growth, cell-based, BGB or cisplatin combinations (AID 1671459)
Details: UWB1.289 BRCA1 ovarian carcinoma, drug combinations, BGB combination, concentration series, at 5 µM, stronger effect = higher value

| Structure (SMILES) | inhibition |
| --- | --- |
| O=c1[nH]cc(F)c(=O)[nH]1 | 2.42% |
| CCCCCCNC(=O)n1cc(F)c(=O)[nH]c1=O | 34.1% and 35.2% |
| Cn1cnc([N+](=O)[O-])c1Sc1ncnc2nc[nH]c12 | 90.9% and 88.9% |
| CCn1cc(C(=O)O)c(=O)c2cc(F)c(N3CCN(C)CC3)cc21 | -6.71% and 0.813% |

Same assay, conditions: UWB1.289 BRCA1 ovarian carcinoma, drug combinations, at 0.5 µM, stronger effect = higher value

| Structure (SMILES) | inhibition |
| --- | --- |
| O=c1[nH]cc(F)c(=O)[nH]1 | -7.71% (inactive) |
| CCCCCCNC(=O)n1cc(F)c(=O)[nH]c1=O | 11% (inactive) and 22.4% (inactive) |
| Cn1cnc([N+](=O)[O-])c1Sc1ncnc2nc[nH]c12 | 37.4% (inactive) and 50.2% (inactive) |
| CCn1cc(C(=O)O)c(=O)c2cc(F)c(N3CCN(C)CC3)cc21 | -17.9% (inactive) and 5.05% (inactive) |

Same assay, conditions: UWB1.289 BRCA1 ovarian carcinoma, drug combinations, cisplatin combination, concentration series, at 5 µM, stronger effect = higher value

| Structure (SMILES) | inhibition |
| --- | --- |
| O=c1[nH]cc(F)c(=O)[nH]1 | 17% |
| CCCCCCNC(=O)n1cc(F)c(=O)[nH]c1=O | 14.4% and 26.3% |
| Cn1cnc([N+](=O)[O-])c1Sc1ncnc2nc[nH]c12 | 96.5% and 101% |
| CCn1cc(C(=O)O)c(=O)c2cc(F)c(N3CCN(C)CC3)cc21 | -12.6% and 1.69% |

Assay: drug combination toxicity in non-malignant astrocytes – cell-based, BGB or cisplatin IC20 combos, cytotoxicity control for chromothriptic childhood tumor combination screen (AID 1671460);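 also: cells exposed to compounds for 96 hours before viability readout; 0% = vehicle and 100% = killing control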
Details: Human astrocytes, viability inhibition, drug combinations; at 0.5 µM; stronger effect = higher value

| Structure (SMILES) | inhibition |
| --- | --- |
| O=c1[nH]cc(F)c(=O)[nH]1 | -3.88% (inactive) |
| CCCCCCNC(=O)n1cc(F)c(=O)[nH]c1=O | 7.08% (inactive) and 16.2% (inactive) |
| Cn1cnc([N+](=O)[O-])c1Sc1ncnc2nc[nH]c12 | -1.25% (inactive) and 13.6% (inactive) |
| CCn1cc(C(=O)O)c(=O)c2cc(F)c(N3CCN(C)CC3)cc21 | -3.63% (inactive) and -0.44% (inactive) |
